# From PubChem BioAssay AID602 (SRMLSC, 2007)
# In all, about 85,000 compounds went through this assay and about 35 (0.04%) were called active.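 How the source made its calls: active means viability drop by adding the cancer drug above about 55%, with treated viability meeting a 40% cutoff (limit read from the data); inactive means the rest, inconclusive results apart.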 This excerpt belongs to a sample that is enriched for actives.
# Assay: reversal of MRP1-mediated doxorubicin resistance, primary screen, H69AR cells, doxorubicin co-treatment (AID 602);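 on differential viability (reversal): larger differential means the compound sensitizes cells more to doxorubicin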
# Conditions: CellTiter-Glo, 72 h, at 10 µM; for differential viability (reversal): stronger effect = higher value
# [1] = H69AR cells + 2 uM doxorubicin, measured here: viability with 2 uM doxorubicin, stronger effect = lower value
# [2] = H69AR cells, measured here: cytotoxicity without doxorubicin
Structure (SMILES),differential viability (reversal) (H69AR cells + 2 uM doxorubicin),viability [1],viability [2]
COc1ccc(C(=O)Nc2nc(-c3ccc(S(=O)(=O)N4CCOCC4)cc3)cs2)cc1,-4.07% (inactive),62.1%,58%
Cc1ccc(NC(=O)Nc2ccc3oc(C)nc3c2)cc1,-17% (inactive),91.5%,74.5%
O=C(c1ccccc1Oc1ccccc1)N1CCN(c2ccc(F)cc2)CC1,4.49% (inactive),95.8%,100%
CCCCN1C(=O)/C(=C2/C=CC=CN2C)SC1=S,1.69% (inactive),88.5%,90.2%
COc1ccc(/C(N)=N/OC(=O)Oc2ccccc2)cc1,-10.6% (inactive),93.2%,82.6%
CCc1c(C)sc(NC(=O)c2cccs2)c1C(N)=O,4.09% (inactive),95.6%,99.7%
CCOC(=O)C1C(=O)NCC1c1ccccc1 (stereo not given),1.49% (inactive),98.4%,99.9%
CCOc1c(Br)cc(/C=C2\C(=O)N(CCC#N)N=C2C)cc1OC,-46.8% (inactive),73%,26.2%
CC/C(O)=N\S(=O)(=O)c1ccc(N=NN(C)C)cc1,-1% (inactive),86.7%,85.7%
CCCc1nc2sc3c(c2c(=O)n1NC(=O)CCCl)CCCC3,11.4% (inactive),24.6%,36%
CC(C)=C1SC(N2CCN(c3cccc(C)c3)CC2)=NC1=O,15.1% (inactive),81.8%,96.9%
O=C(CSc1nc2cccnc2n1Cc1ccccc1)N1CCc2ccccc21,10.8% (inactive),59.3%,70.1%
Nc1nc(C23CC4CC(CC(C4)C2)C3)cs1,-3.46% (inactive),96.8%,93.3%
O=C(NCc1cccnc1)Nc1ccccc1F,-0.98% (inactive),99.8%,98.8%
O=c1[nH]c2c(c(=O)n1Cc1ccccc1)CCC2,3.8% (inactive),94.9%,98.7%
CCN1C(=O)/C(=C2/Sc3ccc(OC)cc3N2C)SC1=Nc1ccc(C)cc1,-4.5% (inactive),70.6%,66.1%
CCNCCC(=O)N1c2ccccc2Sc2ccc(NC(=O)OCC)cc21,8.86% (inactive),69.7%,78.6%
O=C(c1ccc2c(c1)OCO2)N1CCN(C(=O)c2ccco2)CC1,18.9% (inactive),73%,91.9%
COc1cccc(N(CC(=O)NCCSc2ccccn2)S(C)(=O)=O)c1,3.02% (inactive),92.5%,95.5%
COc1ccc(C2C(C#N)=C(/N=C/N3CCOCC3)OC3=C2C(=O)CC(C)(C)C3)cc1OC (stereo not given),12.9% (inactive),83.8%,96.7%
CCCc1nc(NCc2ccc3c(c2)OCO3)c2nnn(Cc3ccccc3Cl)c2n1,1.6% (inactive),23%,24.6%
O=C(NCC1CCC(C(=O)O)CC1)OCc1ccccc1 (stereo not given),6.33% (inactive),92.2%,98.5%
CC(C)CCOc1ccc(C(=O)C[N+]2(C)CCOCC2)cc1,16.9% (inactive),86%,103%
COc1ccc(NC(=O)C2C3C=CC(C3)C2C(=O)NCc2ccccn2)c(OC)c1 (stereo not given),48.3% (inactive),44.7%,93.1%
COC(=O)c1ccc(Sc2ccc(F)cc2)c(N)c1,11.2% (inactive),97.4%,109%
